Screen size: about 290,000 compounds; about 3,000 (1%) were called active. No stated cut-off is given here; in the data, active means inhibition mostly above about 36% (no sharp cut-off); inactive means mostly below about 34%. The list comes from a sample in which actives are over-represented; it also holds similar structures and randomly drawn compounds.
Assay: inhibition of NOD1-driven NF-kB reporter – cell-based, luminescence, uHTS, primary screen (AID 1578);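 further: HEK-293T reporter cells stimulated with the NOD1 agonist gamma-tri-DAP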
Conditions: NOD1-driven NF-kB luciferase reporter cells, at 4 µM, hits give high values
With `Cc1ccc(S(=O)(=O)Nc2nc3ccccc3nc2N2CCN(c3ccccc3F)CC2)cc1` the inhibition was 5.2% (inactive). With `C=C(C)COc1ccc(-c2[nH]ncc2-c2ccc(Br)cc2)c(O)c1` the inhibition was -22.6% (inactive). With `O=C(Oc1cccc2cccnc12)c1cccc([N+](=O)[O-])c1` the inhibition was -8.5% (inactive). With `CCOC(=O)CNC(=O)C1Cc2ccccc2CN1S(=O)(=O)c1cccs1` (stereo unspecified) the inhibition was -33% (inactive). For `CCOC(=O)CSc1cccc2cccnc12`, the inhibition was 85.4% (active). With `O=[N+]([O-])c1ccc2ncnc(Nc3ccc4c(c3)OCCO4)c2c1` the inhibition was 65.2% (active). In the case of `CCCCn1c(NC(=O)c2ccccc2Cl)c(C#N)c2nc3ccccc3nc21`, the inhibition is reported as 20% (inactive). In the case of `CC(C)c1ccc(NC2CCCN(C(=O)c3cccc(N4CCNC4=O)c3)C2)cc1` (stereo unspecified), the inhibition is reported as 30.5% (inactive). In the case of `CCOc1ccc(OCc2cccc(C(=O)O)c2)cc1`, the inhibition is reported as 97.5% (active). With `O=C(NNc1cc(Cl)ccc1Cl)C1CCC1` the inhibition was -7.1% (inactive). For `C[C@@H]1C=C(C(=O)NCc2ccccc2)O[C@H](OCc2ccc(CO)cc2)C1`, the inhibition was -6.2% (inactive). In the case of `COc1ccc(CCNC(=S)Nc2cccc(C)c2C)cc1`, the inhibition is reported as -19.9% (inactive). In the case of `C=CCn1c(SCc2cc(=O)n3cc(C)ccc3n2)nnc1-c1ccc(F)cc1`, the inhibition is reported as -11.1% (inactive). For `OCCNCCCCOc1cccc(Br)c1`, the inhibition was 75.8% (active). With `C/C(COc1ccccc1)=N\NC(=O)c1nnn(-c2nonc2N)c1CSc1ccccc1` the inhibition was -2.2% (inactive). In the case of `COC(=O)[C@@H](NC(=O)NCc1cccs1)C(C)C`, the inhibition is reported as 8.6% (inactive). In the case of `O=C(Nc1ccccc1)C1=C[C@H](c2csc3ccccc23)C[C@H](OCc2ccc(CO)cc2)O1`, the inhibition is reported as -4.6% (inactive). For `CCOc1ccc(NC(=O)Nc2cccc(C(=O)O)c2)cc1`, the inhibition was 97.4% (active). With `COc1ccc(N2CCN(S(=O)(=O)c3ccc4c(c3)NC(=O)C(C)C(=O)N4)CC2)cc1` (stereo unspecified) the inhibition was -0.5% (inactive). With `CC(=O)c1c(C)oc2c1C(=O)c1ccccc1C2=O` the inhibition was 79.5% (active). For `Cc1ccc(NC(=S)NC(NC(=O)N(C)C)C(Cl)(Cl)Cl)cc1` (stereo unspecified), the inhibition was -18.2% (inactive). With `O=C(CCn1nc(-c2ccccc2)ccc1=O)N1CCN(c2ccccn2)CC1` the inhibition was -14.7% (inactive). In the case of `N#C/C=C1\n2c(nc3ccccc32)OC12CCCCC2`, the inhibition is reported as -4% (inactive). For `Cc1ccc2c(c1)C(=O)CC(c1ccc3c(c1)OCCO3)O2` (stereo unspecified), the inhibition was -0.6% (inactive). With `N#CC(C#N)=C(Nc1ccccc1)c1ccccc1` the inhibition was 32.8% (active). With `O=C(CNC(=O)c1ccc2c(c1)OCO2)N/N=C(Br)/C=C/c1ccccc1` the inhibition was 80% (active). For `O=C(NCc1ccccc1)C1=C[C@@H](C2CC2)C[C@@H](OCCCCO)O1`, the inhibition was -27.5% (inactive). In the case of `CCN(CC)CC(=O)Nc1cccc(S(=O)(=O)N2CCCC2)c1`, the inhibition is reported as -15.1% (inactive). With `O=C(NCCCn1ccnc1)c1ccc(Cl)c(Cl)c1` the inhibition was 3.9% (inactive). With `C=CCNC(=O)c1oc2ccc(S(=O)(=O)N3CCC4(CC3)OCCO4)cc2c1C` the inhibition was -20.9% (inactive). With `COc1cccc(C(=O)NCc2ccc3c(c2)OCO3)c1OC` the inhibition was -33% (inactive). With `O=S(=O)(c1ccc2ccccc2c1)N(CC1CO1)c1ccccc1` (stereo unspecified) the inhibition was -30.1% (inactive). With `Cc1ccc(-n2c(-c3ccccc3)c[n+]3c2CCC3)cc1` the inhibition was 9.5% (inactive). For `CN1CCC(N(C)S(=O)(=O)c2ccc(NC(=O)COc3ccc(F)cc3Cl)cc2)CC1`, the inhibition was -16.5% (inactive). With `O=C(CCCN1C(=O)/C(=C/c2ccccc2Cl)SC1=S)N1CCCC1` the inhibition was 18.8% (inactive). For `O=Cc1cn(CCC(=O)O)nc1-c1cccc(Br)c1`, the inhibition was -28.9% (inactive). In the case of `CCN1CCS/C1=C/C=C/C1=[N+](CC)CCS1`, the inhibition is reported as 14% (inactive). In the case of `Cc1ccc(C(=O)n2nc(-c3ccco3)nc2N)cc1`, the inhibition is reported as -20.6% (inactive). With `O=C(Oc1ccc2ccc(=O)oc2c1)C1CCCCC1` the inhibition was -28.4% (inactive). For `O=C(O)C1Nc2c(cccc2C(F)(F)F)C2C=CCC12` (stereo unspecified), the inhibition was -8.8% (inactive). In the case of `CC(C)N1C/C(=C/c2cccnc2)C(=O)/C(=C/c2cccnc2)C1`, the inhibition is reported as 49.5% (inactive). In the case of `O=C(Nc1nnc(C2CC2)s1)c1ccc(Cl)c(S(=O)(=O)N2CCc3ccccc3C2)c1`, the inhibition is reported as 59% (inactive). For `CS(=O)(=O)c1ccc2nc(NC(=O)c3cccc(Cl)c3)sc2c1`, the inhibition was -1.3% (inactive). For `O=C(O)c1cccc(NS(=O)(=O)c2cc(S(=O)(=O)c3ccc(Cl)cc3)ccc2Cl)c1`, the inhibition was 0.3% (inactive). For `COc1ccc(NC(=O)C(NC(=O)c2ccc(C)cc2)c2ccccc2)cc1` (stereo unspecified), the inhibition was 62.7% (active). In the case of `COc1cccc(CN(C)CC(=O)NCc2ccccc2Cl)c1`, the inhibition is reported as 8.1% (inactive). For `COC(=O)C1=C(C)NC(=O)NC1c1cn(-c2ccccc2)nc1-c1cccs1` (stereo unspecified), the inhibition was -21.3% (inactive). With `COc1cc(/C=c2\sc3nc(-c4ccncc4)nn3c2=O)ccc1OC(C)=O` the inhibition was -18.6% (inactive). With `c1ccc(-c2noc(-c3ccno3)n2)nc1` the inhibition was -2.2% (inactive). With `Cc1ccc2cc(C=O)c(Cl)nc2c1` the inhibition was -3.3% (inactive). For `O=C(O)CCC(=O)N1N=C(c2ccco2)CC1c1cccs1` (stereo unspecified), the inhibition was -15.2% (inactive). With `O=C(c1cc2ccccc2oc1=O)N(Cc1ccc2c(c1)OCO2)Cc1ccco1` the inhibition was -2.2% (inactive). With `O=C(/C=C/c1ccccc1)Nc1cc(NC(=O)/C=C/c2ccccc2)cc(C(=O)O)c1` the inhibition was -29.4% (inactive). With `Cc1ccc(-c2csc(N3CCN(CCCn4c(C(F)(F)F)nc5ccccc54)CC3)n2)cc1` the inhibition was -23% (inactive). For `COc1ccccc1-c1noc(CCCC(=O)N2CCOCC2)n1`, the inhibition was -3.7% (inactive). For `Cc1ccc2c(=O)cc(C(=O)NC3CCS(=O)(=O)C3)oc2c1` (stereo unspecified), the inhibition was -12% (inactive). For `CCOC(=O)c1c(CCl)nc2ccccc2c1C`, the inhibition was -9.2% (inactive). For `O=C(CN1CCCC1=O)NC1(C(F)(F)F)NC(=O)N(Cc2ccccc2)C1=O` (stereo unspecified), the inhibition was -22.8% (inactive). With `Cc1c(C)c2ccc(O)c(CN3CCCC3)c2oc1=O` the inhibition was 15.3% (inactive). With `CNC(=S)N(CCc1c(C)[nH]c2ccc(C)cc12)Cc1cccnc1` the inhibition was -9% (inactive). With `O=C1[C@H]2[C@@H](c3ccc(Cl)cc3)N3C(=O)N(c4cccc(Br)c4)C(=O)[C@@]3(Cc3ccc(Cl)cc3)[C@H]2C(=O)N1C1CCCCC1` the inhibition was 45.6% (active).
